Screening data from PubChem BioAssay.
Rows were chosen to be rich in hits. Some 21% of all compounds tested hit in one or more screens of this group.
HCV inhibitor – inhibitors of hepatitis C virus infection; Potency, µM (series often up to 41.8 µM), hits mostly inhibitors; AID 651820; 340,000 compounds, 3.4% hits; Huh7.5.1 HCVcc-Cre infection, luciferase reporter, 44 h
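Seed cells (1,000/well) for 4 h; treat with compound and infect with HCVcc-Cre, moi about 0.5. Incubate 44 h, then detect luciferase activity.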
Pf growth 96h – P. falciparum growth inhibition at 96 hour, primary screen for plastid delayed-death inhibitors; Potency, µM (titrated, usually from 28.7 µM), hits mostly inhibitors; 320,000 compounds, 6.9% hits; AID 504834; P. falciparum luciferase reporter growth, 96 h
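96 h incubation, 37 C, 5% CO2, of luciferase-reporter P. falciparum-infected RBCs (2% hematocrit, 0.05% parasitemia final) with test compounds; endpoint luminescence.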
Shiga toxin inh – inhibitors of Shiga toxin in Vero cells; AID 2315; 290,000 compounds, 9.2% hits; inhibition, % at 38.7 µM; Vero cells, Shiga toxin protein synthesis inhibition reporter; in the data active means inhibition mostly above about 28%, no sharp cut-off; inactive means mostly below about 43%
HCMV antiviral – inhibitors of human cytomegalovirus; 410,000 compounds, 4.5% hits; AID 1259415; HFF cells, HCMV-luciferase reporter, 72 h; hits give low values; activity change, negative = inhibition, % at 57.5 µM; in the data active means activity change below about -60%; inconclusive means no clear call, values can overlap the other calls; inactive means above about -39%
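Compounds were evaluated in HFFs infected with an HCMV luciferase reporter virus (MOI 1 PFU/cell). Luciferase in lysates collected 72 h post infection served as the replication measure.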
Pf growth 48h – P. falciparum growth inhibition at 48 hours (one generation); P. falciparum luciferase growth in erythrocytes, 48 h; Potency, µM (top dose mostly 28.7 µM), actives largely listed as inhibitors; 310,000 compounds, 5.9% hits
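Luciferase-expressing parasites in RBCs, 2% Hct / 0.1% parasitemia final; RPMI 1640 + 0.5% Albumax; 37 C, 5% CO2, one generation; luminescence read-out, lower signal = inhibition.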
CHX counter – counter-screen hit for Shiga toxin inhibitors, cycloheximide | cell reporter, cycloheximide protein synthesis inhibition counterscreen | max response, % | 300,000 compounds, 12% hits | AID 2314; in the data active means max response mostly above about 13%, no sharp cut-off; inactive means mostly below about 14%; further: read at 38.3 µM for the half of the compounds with a filed dose
Hits are given with their value; [ ] = dose if it differs, or a comment. Unless noted, the call rests on the fitted dose curve; in most records, active means well fitted inhibition curve with a large enough effect; inconclusive means small, poorly fitted or top-dose-only effect, or another doubt; inactive means no such curve, though single readings can be large or run the other way.

Results for CC(=O)c1cccc(NC(=O)C(C)OC(=O)C2CCC2)c1 (stereo not drawn) ?
HCV inhibitor: inactive; Pf growth 96h: inactive; Shiga toxin inh: inactive; HCMV antiviral: inactive; Pf growth 48h: inactive; CHX counter: inactive

Results for COc1ccc(C(=O)Nc2cc(Cl)ccc2OC(=O)c2ccc(OC)cc2)cc1 ?
HCV inhibitor: inactive; Pf growth 96h: inactive; Shiga toxin inh: 89; Pf growth 48h: inactive; CHX counter: 65

How did COc1ccc(CCNS(=O)(=O)c2ccc(Cl)cc2)cc1OC do in these assays?
HCV inhibitor: inactive; Pf growth 96h: inactive; Shiga toxin inh: inactive; HCMV antiviral: inactive; Pf growth 48h: inactive; CHX counter: inactive

Results for COc1nc(N=C(N)N)nc2ccc(C)cc12 ?
HCV inhibitor: inconclusive; Pf growth 96h: inconclusive; Shiga toxin inh: inactive; HCMV antiviral: -102; Pf growth 48h: 2.6µM; CHX counter: inactive

Results for CCN(CC)S(=O)(=O)c1ccc2nc(NC(=O)c3ccc(Br)o3)sc2c1 ?
HCMV antiviral: inactive

Results for c1ccc(-c2csc(Nc3ccccn3)n2)cc1 ?
HCV inhibitor: inactive; Pf growth 96h: inactive; Shiga toxin inh: 81.6; HCMV antiviral: inactive; Pf growth 48h: inactive; CHX counter: 59.9

Results for CCC(c1nnnn1Cc1ccco1)N(Cc1ccccc1OC)Cc1cc2cc(C)ccc2[nH]c1=O (stereo not drawn) ?
HCV inhibitor: inactive; Pf growth 96h: inconclusive; Shiga toxin inh: inactive; HCMV antiviral: inactive; Pf growth 48h: 1.5µM; CHX counter: inactive

What do the screens show for `O=C(NNC1=NCCCCC1)Nc1ccc(Cl)cc1`?
HCV inhibitor: inactive; Pf growth 96h: inactive; Shiga toxin inh: inactive; HCMV antiviral: inactive; Pf growth 48h: inactive; CHX counter: 23

What do the screens show for `CC(=O)Oc1ccc(-c2ccc(C(=O)OCC(=O)c3c(N)n(C)c(=O)n(C)c3=O)cc2)cc1`?
HCV inhibitor: inconclusive; HCMV antiviral: -62

How did Cc1ccc(S(=O)(=O)N(CC(=O)NCc2ccncc2)Cc2ccc(F)cc2)cc1 do in these assays?
HCV inhibitor: inactive; Pf growth 96h: inactive; Shiga toxin inh: inactive; HCMV antiviral: inconclusive; Pf growth 48h: inactive; CHX counter: inactive

What do the screens show for `Cc1ccc(-c2cc3nc(-c4ccccc4)cc(N4CCC5(CC4)OCCO5)n3n2)cc1`?
HCV inhibitor: inactive; Pf growth 96h: 0.29µM; Shiga toxin inh: inactive; HCMV antiviral: inactive; Pf growth 48h: 8.3µM; CHX counter: inactive

How did NC(=O)C1CCN(c2ncnc3c(-c4ccccc4)nsc23)CC1 do in these assays?
HCV inhibitor: inactive; Pf growth 96h: inactive; Shiga toxin inh: 51.1; HCMV antiviral: inactive; Pf growth 48h: inactive; CHX counter: 49.8

What do the screens show for `COc1ccc(C(=O)Nc2ccc(/C(C)=N/NC(=O)c3ccncc3)cc2)cc1`?
Pf growth 96h: inactive; Shiga toxin inh: inactive; HCMV antiviral: inactive; Pf growth 48h: inactive; CHX counter: 26

How did CC(=O)c1ccc(NC(=O)Nc2nnc(N3CCCC(C)C3)s2)cc1 (stereo not drawn) do in these assays?
HCMV antiviral: inactive

Results for N#Cc1c(NC(=O)C2CC2)sc2c1CCCCC2 ?
HCV inhibitor: inactive; Pf growth 96h: inactive; Shiga toxin inh: 37.2; HCMV antiviral: inactive; Pf growth 48h: inactive; CHX counter: 31.3

Results for CCOc1cc(/C=N/NC(=O)C(=O)NC)cc(Br)c1O ?
HCV inhibitor: inactive; Pf growth 96h: inconclusive; Shiga toxin inh: inactive; HCMV antiviral: inactive; Pf growth 48h: inactive; CHX counter: inactive

What do the screens show for `O=C(c1ccc2c(c1)OCO2)N1CC(=O)N2[C@H](C1)[C@@H](c1ccc(Br)cc1)[C@@H]2CO`?
HCMV antiviral: inactive

How did Cc1ccccc1OCC(=O)N/N=C/c1ccc2c(c1)OCCO2 do in these assays?
HCV inhibitor: inactive; Pf growth 96h: 2.6µM; Shiga toxin inh: inactive; HCMV antiviral: inactive; Pf growth 48h: inactive; CHX counter: 31

What do the screens show for `COc1ccc(-c2[nH]ncc2CN2CCN(Cc3cccs3)CC2)cc1F`?
HCV inhibitor: inconclusive; Pf growth 96h: inconclusive; Shiga toxin inh: inactive; HCMV antiviral: inactive; Pf growth 48h: inconclusive; CHX counter: inactive

Results for COc1ccc(OCC(=O)N/N=C(\C)c2cc3ccccc3o2)cc1 ?
HCV inhibitor: inconclusive; Pf growth 96h: inactive; Shiga toxin inh: 57; HCMV antiviral: inactive; Pf growth 48h: inactive; CHX counter: 26

How did Cc1ccc(S(=O)(=O)c2nc(-c3ccccc3)oc2NCc2cccnc2)cc1 do in these assays?
HCV inhibitor: 11µM; Pf growth 96h: inconclusive; Shiga toxin inh: inactive; HCMV antiviral: inactive; Pf growth 48h: inconclusive; CHX counter: inactive

How did COc1ccc(-n2c(-c3ccccc3F)nc3c(cnn3-c3ccc(C)cc3)c2=O)cc1 do in these assays?
HCMV antiviral: inactive

What do the screens show for `CNC(=O)c1ccsc1NC(=O)c1ccccc1`?
HCV inhibitor: inconclusive; Pf growth 96h: inconclusive; Shiga toxin inh: 15.7; HCMV antiviral: inactive; Pf growth 48h: inactive; CHX counter: 24.7

What do the screens show for `COc1ccc(/C=C2\CCCC(C(=O)C(F)(F)F)=C2O)cc1OC`?
Pf growth 96h: inconclusive; Shiga toxin inh: inactive; Pf growth 48h: inactive; CHX counter: 20

What do the screens show for `O=C(Cn1c(=O)sc2ccccc21)Nc1ccccc1`?
HCV inhibitor: inactive; Pf growth 96h: inactive; Shiga toxin inh: inactive; HCMV antiviral: inactive; Pf growth 48h: inactive; CHX counter: inactive

Results for O=c1oc2ccccc2c(Nc2ccccc2O)c1[N+](=O)[O-] ?
HCV inhibitor: inconclusive; Pf growth 96h: inactive; Shiga toxin inh: inactive; HCMV antiviral: inactive; Pf growth 48h: inconclusive; CHX counter: inactive

Results for CO/N=C/c1ccc(N2CCOCC2)c([N+](=O)[O-])c1 ?
HCV inhibitor: inactive; Pf growth 96h: inactive; Shiga toxin inh: inactive; HCMV antiviral: inactive; Pf growth 48h: inactive; CHX counter: inactive

Results for CCOC(=O)N/N=C/c1c[nH]c2ccccc12 ?
HCV inhibitor: inactive; Pf growth 96h: inactive; Shiga toxin inh: inactive; HCMV antiviral: inactive; Pf growth 48h: inactive; CHX counter: inactive

What do the screens show for `Cc1nc2ccccc2nc1OCc1ccccc1`?
HCV inhibitor: inactive; Pf growth 96h: inactive; Shiga toxin inh: inactive; HCMV antiviral: inactive; Pf growth 48h: inactive; CHX counter: 18

What do the screens show for `O=C(/C=C/c1cn(-c2ccccc2)nc1-c1cccnc1)N1CCCCC1`?
HCV inhibitor: inconclusive; Pf growth 96h: inconclusive; Shiga toxin inh: inactive; HCMV antiviral: -60.2; Pf growth 48h: inconclusive; CHX counter: inactive

Results for COc1ccc(OCCCC(=O)NNC(=O)c2ccncc2)cc1 ?
HCV inhibitor: inactive; Pf growth 96h: inactive; HCMV antiviral: inactive; Pf growth 48h: inactive

Results for COC(=O)c1ccc(COc2ccccc2/C=C(\C#N)C(=O)Nc2ccc(C)cc2)cc1 ?
HCV inhibitor: inactive; Pf growth 96h: inactive; Shiga toxin inh: 99; HCMV antiviral: inconclusive; Pf growth 48h: inactive; CHX counter: 87

How did Cc1ccc(NC(=O)CN2CCc3cc4c(cc3C2C)OCCCO4)cc1C (stereo not drawn) do in these assays?
HCV inhibitor: inconclusive; Pf growth 96h: inconclusive; Shiga toxin inh: inactive; HCMV antiviral: inactive; Pf growth 48h: inconclusive; CHX counter: inactive
